Consider 52 molecules from ChEMBL document CHEMBL3988442, “University of Dundee, Small-Polar-MMV Screening Library” (2021).

Molecules are shown by their SMILES. About 13,000 (27%) of roughly 48,000 compounds showed an effect of 50% or more. Some of the results follow.

This test relates to Wolbachia pipientis. The experiment in a line: Anti-Wolbachia Cell-Based Screen. Particulars: 5 µM. It counts as functional. Also noted: scale not given: in the data most compounds retested in dose-response had high values.
Turning to `COc1ccccc1C1CNC(=O)c2nc(-c3cn(C)nc3C)[nH]c2C1` (configuration not stated), the “Percent Effect” value is recorded as -4.665%.

Regarding `CC1N(C)C(=O)COC12CCN(C(=O)Cc1ccsc1)CC2` (configuration not stated), the “Percent Effect” value was 1.71%.

With `O=C(NC1(c2nnn(CC3CCCO3)n2)CCCC1)c1ccccc1` (configuration not stated), the “Percent Effect” value is listed as -21.33%.

Regarding `CC(C)CN1C(=O)CO[C@@H]2CN(C(=O)N3CCOCC3)C[C@H]21`, the “Percent Effect” value is -11.7%.

On to `COCCCN1C(=O)CC[C@H]2CN(Cc3ccc4nonc4c3)CC[C@H]21`, for which the “Percent Effect” value is reported as -13.98%.

Consider `CCN1CCN(c2ccc(C(=O)NCCn3ccnc3)cc2F)CC1`, for which the “Percent Effect” value is listed as -30.24%.

Turning to `Cc1ncsc1CCN(C)Cc1ccc(CO)o1`, the “Percent Effect” value worked out at -28.69%.

For the molecule `Cc1c[nH]cc1C(=O)N1CCN(CCc2cccs2)CC1`, the “Percent Effect” value is reported as -2.994%.

Take `Cc1ncc2c(n1)CN(CC1CCCCO1)CC2` (configuration not stated): the “Percent Effect” value is on record as 1.379%.

`O=C(O)C(F)(F)F.O=C(c1cccnc1)N1C[C@@H](c2ccccc2)[C@@]2(CCNC2=O)C1`: the “Percent Effect” value stood at -21.16%.

Consider `Clc1ccc(N2CCC(C3CCN(Cc4cccnc4)CC3)C2)nc1` (configuration not stated), for which the “Percent Effect” value amounted to 4.175%.

For `Cc1ccccc1CN1CCN(C(C)c2nc(C3CC3)no2)CC1` (configuration not stated), the “Percent Effect” value amounted to 114.1%.

Regarding `CCS(=O)(=O)N1C[C@H]2CN(Cc3cccc(C)c3)C(=O)[C@H]2C1`, the “Percent Effect” value is listed as 103%.

For `NC(=O)Cn1cc(NC(=O)NCC2CCN(c3ccccc3)C2)cn1` (configuration not stated), the “Percent Effect” value is 6.849%.

For `CC(C)c1nc(S(=O)(=O)N(C)c2ccc(F)cc2)c[nH]1`, the “Percent Effect” value is listed as -3.559%.

Take `CCC(=O)N1CCCN(C(=O)c2cc(C)cc(Br)c2O)CC1`: the “Percent Effect” value is listed as 5.319%.

Consider `O=C(CCS(=O)(=O)C1CCCC1)NCCc1cccnc1`, for which the “Percent Effect” value is reported as 3.812%.

Regarding `COc1cccc(CN2CCC3(CC2)CCN(C(=O)[C@@H]2CCCO2)C3)c1.O=C(O)C(F)(F)F`, the “Percent Effect” value came out at 105.3%.

On to `COc1cccc(CC2CCCN2CC(N)=O)c1` (configuration not stated), for which the “Percent Effect” value was 14.09%.

With `COc1ncccc1C(=O)NC1CCOc2ccccc21` (configuration not stated), the “Percent Effect” value is 117.1%.

Consider `O=C(CO)N1C[C@H]2CC[C@@H]1CN(C1Cc3ccccc3C1)C2`, for which the “Percent Effect” value is recorded as -7.791%.

On to `CCS(=O)(=O)N1Cc2nccn2CC(CN2CCCC2)C1` (configuration not stated), for which the “Percent Effect” value was -0.1339%.

Consider `Cc1ncc(CNC2CCc3nc(C(C)C)nn3C2)s1` (configuration not stated), for which the “Percent Effect” value came out at 101%.

With `COCCn1c(=O)n(Cc2ccccc2C)c2cc(C(=O)O)ccc21`, the “Percent Effect” value was -8.391%.

With `CCc1ccc(C2NCCc3cc4c(cc32)OCCO4)cc1` (configuration not stated), the “Percent Effect” value was 132.5%.

Consider `Cc1ncsc1CN1C[C@@H]2COC[C@]2(C(=O)NCc2ccccn2)C1.O=C(O)C(F)(F)F.O=C(O)C(F)(F)F`, for which the “Percent Effect” value was -14.61%.

`COc1ncc(NS(=O)(=O)c2ccc(F)cc2F)cn1`: the “Percent Effect” value is on record as 7.047%.

Regarding `O=C([C@H]1C[C@H]2OCC[C@H]2N(C(=O)c2ccncc2)C1)N1CCCCO1`, the “Percent Effect” value is listed as 15.67%.

As to `O=C1CC2(CCCCC2)CC(=O)N1CC(O)COCc1ccc(Cl)cc1` (configuration not stated), the “Percent Effect” value was -11.1%.

In the case of `CCn1cc(S(=O)(=O)NC(CO)Cc2c[nH]c3ccccc23)cn1` (configuration not stated), the “Percent Effect” value was -10.13%.

As for `O=C(CN1C(=O)CCC1=O)NCCc1nc(C2CC2)cc(C(F)(F)F)n1`, the “Percent Effect” value came to 102.8%.

For the molecule `O=C(CSc1ccc2c(c1)OCCO2)NS(=O)(=O)c1ccccc1Cl`, the “Percent Effect” value is listed as -4.158%.

In the case of `COC(=O)c1ccoc1CN(C)Cc1ccccc1`, the “Percent Effect” value was found to be 118.1%.

On to `Cc1cc(C)nc(CN(C)c2nc(C3CCCC3)nc3c2cnn3C)c1`, for which the “Percent Effect” value was determined as 180.1%.

For `Cn1c(CC2CCS(=O)(=O)C2)nnc1SCCOc1ccccc1F` (configuration not stated), the “Percent Effect” value is given as 1.517%.

Turning to `CCc1nc(C2CCCN2Cc2ccno2)no1` (configuration not stated), the “Percent Effect” value stood at 111.3%.

Take `Cc1cc(C(=O)N2CCCC2)ccc1NS(C)(=O)=O`: the “Percent Effect” value is listed as -1.573%.

In the case of `Cc1cc(C)n(CC2CCCCN2CC(=O)Nc2nccs2)n1` (configuration not stated), the “Percent Effect” value is -11.15%.

Consider `COc1ccccc1OC1CCN(c2nc(N)nc3[nH]cnc23)CC1`, for which the “Percent Effect” value turned out to be -23.58%.

`O=C1CN(C(=O)C2CCOCC2)CCN1Cc1ccc(Cl)cc1`: the “Percent Effect” value was -5.322%.

Consider `O=C(NCC(F)(F)F)C1CCC(=O)N(C2CCCC2)C1` (configuration not stated), for which the “Percent Effect” value came out at 11.17%.

Take `c1cnn(Cc2nnc(C3CCN(C4CCOCC4)CC3)n2C2CC2)c1`: the “Percent Effect” value turned out to be -3.51%.

Turning to `Cc1ccc(CN2Cc3cnn(C)c3C(COCC3CC3)C2)o1` (configuration not stated), the “Percent Effect” value was 20.07%.

For `CC1(C)CN(CC(F)(F)F)CCN1CC(=O)N1CCCCC1`, the “Percent Effect” value was determined as -2.434%.

In the case of `Cc1nc2c(cc1C(=O)O)CCN(CC1CC1)CC2.O=C(O)C(F)(F)F.O=C(O)C(F)(F)F`, the “Percent Effect” value was -6.324%.

Turning to `COc1ccc(-c2cnc(CN3CCCC3Cn3cncn3)o2)cc1` (configuration not stated), the “Percent Effect” value was found to be -4.543%.

For the molecule `Cl.Cl.NCC(=O)N1CCCC(c2cncc(Nc3ncccn3)n2)C1` (configuration not stated), the “Percent Effect” value worked out at -7.502%.

`Cc1ccc2nc(CN3CCC(O)(CN4CCCC4)CC3)cc(O)c2c1`: the “Percent Effect” value came out at 3.677%.

Consider `CSc1ccc(-n2ccnc2-c2cc3n(n2)CCNC3)cc1`, for which the “Percent Effect” value is given as -5.547%.

For `Cn1ccc(NC(=O)NC2CCCN(c3ccccc3Cl)C2=O)n1` (configuration not stated), the “Percent Effect” value is recorded as 10.36%.

For `CCC1CN(C(=O)c2ccccc2N(C)C)CCN1C(C)C` (configuration not stated), the “Percent Effect” value came out at -1.815%.

On to `CCNC(=O)C1CCN(Cc2csc(-c3ccc(C)o3)n2)CC1`, for which the “Percent Effect” value is recorded as 8.641%.
